Our source for the outcome and AC50 values is PubChem BioAssay (EPA / NIEHS).

Calls of active or inactive are those of the source. The calls were made as follows: active = hit-call score of the fitted dose curve at least 0.9, where 1 is the maximum; inactive = score below 0.9.

A short description of experiment [1]: ATG_E_Box_CIS: Attagene CIS-FACTORIAL HepG2 Assay for human Enhancer Box (E-box) (AID 2282936). The conditions noted are these: HepG2 E-box cis-reporter transcription, actives raise or lower the signal. The procedure, abridged: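 Endogenous transcription factor activity was sensed in human HepG2 liver cells through transfected cis-promoter reporter units. After 24 h of dosing, total RNA was reverse-transcribed and reporter cDNA resolved by capillary electrophoresis.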

Experiment [2] can be described thus: ATG_M_61_CIS: Attagene CIS-FACTORIAL HepG2 Assay for M61 Transcription Factor (Internal Marker) (AID 2282937). The conditions noted are these: HepG2 Attagene CIS-FACTORIAL M61 internal marker reporter; actives raise or lower the signal. The procedure, abridged: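 Background-control endpoint: HepG2 cells with cis-regulated reporter constructs, 24 h exposure, reporter mRNA detected via fluorescent primer extension and capillary electrophoresis; values from bidirectional fitting with DMSO baseline.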

Experiment [3] is described as follows: ATG_EGR_CIS: Attagene CIS-FACTORIAL HepG2 Assay for human Early Growth Response 1 (EGR1) (AID 2282938). The conditions noted are these: HepG2 Attagene CIS-FACTORIAL EGR reporter mRNA; actives raise or lower the signal. The method in brief: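 Endpoint derived by bidirectional fitting versus DMSO vehicle. Method: cis-promoter reporter units transfected into HepG2, 24 h dosing, RNA isolation, RT-PCR with 6-FAM primer extension and HpaI digestion, then capillary electrophoresis fluorescence detection.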

Experiment [4] can be described thus: ATG_M_19_CIS: Attagene CIS-FACTORIAL HepG2 Assay for M19 Transcription Factor (Internal Marker) (AID 2282939). To be noted: HepG2 Attagene CIS-FACTORIAL M19 internal marker reporter; actives raise or lower the signal. The procedure, abridged:
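Internal marker readout, fitted in both directions against DMSO, from HepG2 cells carrying transfected cis-element reporter constructs; RT-PCR and capillary electrophoresis of reporter mRNA after 24 h exposure.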

Experiment [5] can be described thus: ATG_ERE_CIS: Attagene CIS-FACTORIAL HepG2 Assay for Estrogen Response Element (ERE) (AID 2282940). The conditions noted are these: HepG2 ERE cis-reporter, Attagene RNA transcript; actives raise or lower the signal. The procedure, abridged: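 After 24 h compound treatment, RNA from transfected HepG2 cells was reverse-transcribed, reporter cDNA PCR-amplified, FAM-labelled, HpaI-cut and resolved by capillary electrophoresis. ERE-driven cis reporter transcripts reflect endogenous factors; gain or loss scored against DMSO.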

Experiment [6] is described as follows: ATG_Ets_CIS: Attagene CIS-FACTORIAL HepG2 Assay for human Erythroblast Transformation Specific (ETS) (AID 2282941). To be noted: HepG2 ETS cis-reporter transcription; AC50: actives raise or lower the signal unless noted; outcome: actives raise or lower the signal unless noted. The procedure, abridged: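 RT-PCR/capillary electrophoresis fluorescence read-out of reporter mRNA; HepG2 transient multi-reporter transfection; 24 h compound exposure; gain or loss of signal fitted bidirectionally relative to DMSO.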

Experiment [7] concerns the target Hepatocyte nuclear factor 3-beta (Homo sapiens) (UniProt Q9Y261). Briefly: ATG_FoxA2_CIS: Attagene CIS-FACTORIAL HepG2 Assay for human Forkhead box A2 (FOXA2) (AID 2282942). To be noted: HepG2 cis-reporter transcription factor activity, 24 h; actives raise or lower the signal. The procedure, abridged:
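Measured: reporter mRNA induction or loss in HepG2 transiently carrying multiple cis-regulated reporter units, 24 h after dosing. Quantified by RT-PCR plus capillary electrophoresis, normalised to DMSO.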

Experiment [8] is described as follows: ATG_FoxO_CIS: Attagene CIS-FACTORIAL HepG2 Assay for human Forkhead box O (FoxO) (AID 2282943). To be noted: HepG2 Attagene cis-reporter, FoxO element, mRNA; actives raise or lower the signal. The method in brief: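 Values reflect reporter mRNA induction or loss in HepG2 cells 24 h post-dosing, fitted bidirectionally with DMSO as negative control and baseline. Detection used RT-PCR and fluorescence capillary electrophoresis.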

Experiment [9] is described as follows: ATG_GATA_CIS: Attagene CIS-FACTORIAL HepG2 Assay for human GATA Binding Protein (AID 2282944). To be noted: HepG2 GATA cis-element reporter, Attagene multiplex mRNA; actives raise or lower the signal. The procedure, abridged:
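Reporter transcripts from a GATA cis-regulated unit, among multiplexed reporters in transfected HepG2 cells, were measured by RT-PCR with capillary electrophoresis after 24 h dosing. Induction or loss scored relative to DMSO.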

Experiment [10] in a line: ATG_GLI_CIS: Attagene CIS-FACTORIAL HepG2 Assay for human Zinc Finger Protein GLI1 (AID 2282945). The conditions noted are these: HepG2, Attagene cis-factorial reporter mRNA, GLI element; actives raise or lower the signal. The procedure, abridged:
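HepG2 cells transiently transfected with cis-promoter multiplexed reporter units report endogenous transcription factor activity. After 24 h chemical exposure, reporter mRNA was quantified by RT-PCR, 6-FAM labelling, HpaI digestion and capillary electrophoresis, with bidirectional fitting against DMSO.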

For experiment [11], the target named is Bile acid receptor (Homo sapiens) (UniProt Q96RI1). Briefly: ATG_IR1_CIS: Attagene CIS-FACTORIAL HepG2 Assay for human Nuclear Receptor Subfamily 1 Group H Member 4 (NR1H4), IR1 submotif (AID 2282946). The conditions noted are these: IR1 reporter transcription, actives raise or lower the signal. The procedure, abridged: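 Readout: reporter transcript levels by RT-PCR with fluorescent capillary electrophoresis, from HepG2 cells transiently transfected with multiplexed cis-regulated reporters and dosed 24 h. Gain- or loss-of-signal fitted versus DMSO negative control.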

Experiment [12] can be described thus: ATG_GRE_CIS: Attagene CIS-FACTORIAL HepG2 Assay for human Glucocorticoid Response Elements (GRE) (AID 2282947). The conditions noted are these: HepG2 GRE cis-reporter, Attagene multiplex mRNA; AC50: actives raise or lower the signal unless noted; outcome: actives raise or lower the signal unless noted. The procedure, abridged: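 Cells (HepG2) bearing transfected cis-promoter reporter transcription units were treated with chemical for 24 hours. Reporter mRNA was measured via RT-PCR with capillary electrophoresis, and activity was fitted in both directions relative to DMSO.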

Experiment [13] in a line: ATG_M_32_CIS: Attagene CIS-FACTORIAL HepG2 Assay for M32 Transcription Factor (Internal Marker) (AID 2282949).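 Also: background control marker of the multiplexed CIS panel rather than a real target.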 The conditions noted are these: HepG2 Attagene cis-factorial M32 reporter, mRNA; actives raise or lower the signal. The procedure, abridged:
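HepG2 transfectants (cis-regulated reporter transcription units) dosed 24 h. Reporter mRNA by RT-PCR plus CE, analysed as gain or loss relative to DMSO.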

Experiment [14] is described as follows: ATG_M_06_CIS: Attagene CIS-FACTORIAL HepG2 Assay for M06 Transcription Factor (Internal Marker) (AID 2282950). To be noted: HepG2 Attagene CIS-FACTORIAL M06 internal marker reporter; actives raise or lower the signal. The procedure, abridged:
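Serves as a background control readout. Transfected HepG2 exposed to compounds for 24 h, then reporter transcripts quantified by fluorescent RT-PCR and capillary electrophoresis. Both directions fitted against DMSO baseline.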

In experiment [15] the target is Hypoxia-inducible factor 1-alpha (Homo sapiens) (UniProt Q16665). Briefly: ATG_HIF1a_CIS: Attagene CIS-FACTORIAL HepG2 Assay for human Hypoxia Inducible Factor 1 (HIF1A) (AID 2282951). To be noted: HepG2 Attagene cis-factorial HIF1a reporter transcription; actives raise or lower the signal. The method in brief: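 Dosed 24 h, transfected HepG2 cells yielded total RNA whose reporter transcripts were RT-PCR-amplified and sized by capillary electrophoresis using fluorescent labelling; DMSO defined baseline, with gain and loss of signal both fitted.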

The target in experiment [16] is Hepatocyte nuclear factor 6 (Homo sapiens) (UniProt Q9UBC0). Briefly: ATG_HNF6_CIS: Attagene CIS-FACTORIAL HepG2 Assay for human Hepatocyte Nuclear Factor 6 (HNF6) (AID 2282952). To be noted: HepG2 Attagene cis-factorial HNF6 reporter transcription; actives raise or lower the signal. The method in brief:
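Using cis-element reporters in HepG2 liver cells, the assay tracks endogenous factor-driven transcription 24 h post-dosing. Signal comes from 6-FAM-labelled, HpaI-digested RT-PCR fragments, with gain or loss scored against DMSO.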

Experiment [17] has as its target Heat shock factor protein 1 (Homo sapiens) (UniProt Q00613). In words: ATG_HSE_CIS: Attagene CIS-FACTORIAL HepG2 Assay for human Heat Shock Transcription Factor 1 (HSE) (AID 2282953). The conditions noted are these: HepG2 HSE cis-reporter, Attagene RNA transcription; actives raise or lower the signal. The method in brief:
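Endogenous transcription factor activity in transiently transfected HepG2, read as reporter mRNA by RT-PCR with fluorescent capillary electrophoresis after 24 h. Gain or loss of signal fitted versus DMSO baseline.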

A short description of experiment [18]: ATG_MRE_CIS: Attagene CIS-FACTORIAL HepG2 Assay for human Metal Responsive Element (MRE) (AID 2282954). The conditions noted are these: HepG2 MRE cis-reporter transcription, Attagene multiplex; actives raise or lower the signal. The procedure, abridged:
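Cells were transfected with cis-promoter reporter transcription units, then dosed for 24 h. RNA was reverse-transcribed, amplified, fluorescently labelled and resolved by capillary electrophoresis, and activity was fitted in both directions relative to DMSO.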

Experiment [19] is described as follows: ATG_PBREM_CIS: Attagene CIS-FACTORIAL HepG2 Assay for human Phenobarbital-responsive Enhancer Module (PBREM) (AID 2282955). The conditions noted are these: HepG2 PBREM cis-reporter, Attagene multiplexed transcription; actives raise or lower the signal. The procedure, abridged:
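Transfected liver-derived HepG2 cells exposed 24 h; PBREM reporter transcript quantified via RT-PCR and capillary electrophoresis, with activity in either direction referenced to DMSO.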

A short description of experiment [20]: ATG_ISRE_CIS: Attagene CIS-FACTORIAL HepG2 Assay for human Interferon Regulatory Factor 1 (IRF1) binding to an Interferon-Stimulated Response Element (ISRE) (AID 2282948). To be noted: HepG2 ISRE cis-reporter (Attagene), mRNA transcription readout; actives raise or lower the signal. The procedure, abridged: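 Read-out: fluorescent RT-PCR products resolved by capillary electrophoresis, reporting endogenous transcription factor activity via ISRE-driven reporter mRNA in transfected HepG2 cells dosed for 24 h; gain or loss fitted relative to DMSO.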

Hepatocyte nuclear factor 3-beta (Homo sapiens), sequence (Q9Y261 whole entry, looked up): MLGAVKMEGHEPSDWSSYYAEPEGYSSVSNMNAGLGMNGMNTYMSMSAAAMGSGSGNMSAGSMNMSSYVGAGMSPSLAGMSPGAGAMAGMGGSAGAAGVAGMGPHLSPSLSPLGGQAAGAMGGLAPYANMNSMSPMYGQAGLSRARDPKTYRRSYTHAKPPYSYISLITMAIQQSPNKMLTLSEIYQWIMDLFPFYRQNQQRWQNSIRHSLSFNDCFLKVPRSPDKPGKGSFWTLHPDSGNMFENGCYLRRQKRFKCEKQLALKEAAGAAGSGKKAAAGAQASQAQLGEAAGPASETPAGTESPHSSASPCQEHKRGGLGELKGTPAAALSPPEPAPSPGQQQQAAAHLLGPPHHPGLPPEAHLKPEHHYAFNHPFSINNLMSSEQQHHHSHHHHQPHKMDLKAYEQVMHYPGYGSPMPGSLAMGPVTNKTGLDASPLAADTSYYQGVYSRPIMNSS
Bile acid receptor (Homo sapiens), sequence (Q96RI1 whole entry, looked up): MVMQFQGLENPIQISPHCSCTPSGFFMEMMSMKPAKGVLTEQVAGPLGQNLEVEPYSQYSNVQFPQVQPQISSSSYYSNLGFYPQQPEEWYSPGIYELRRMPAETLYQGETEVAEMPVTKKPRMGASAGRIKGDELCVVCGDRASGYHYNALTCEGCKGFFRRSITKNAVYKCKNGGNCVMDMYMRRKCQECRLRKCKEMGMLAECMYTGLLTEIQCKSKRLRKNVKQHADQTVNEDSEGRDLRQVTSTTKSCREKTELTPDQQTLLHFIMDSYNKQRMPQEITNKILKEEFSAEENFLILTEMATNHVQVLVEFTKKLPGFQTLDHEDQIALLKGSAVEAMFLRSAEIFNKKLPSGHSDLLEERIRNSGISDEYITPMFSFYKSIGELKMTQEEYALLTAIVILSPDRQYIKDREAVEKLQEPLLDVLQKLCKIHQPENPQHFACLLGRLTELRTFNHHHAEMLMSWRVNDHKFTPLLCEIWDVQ
Hepatocyte nuclear factor 6 (Homo sapiens), sequence (Q9UBC0 whole entry, looked up, the tested form may be a part): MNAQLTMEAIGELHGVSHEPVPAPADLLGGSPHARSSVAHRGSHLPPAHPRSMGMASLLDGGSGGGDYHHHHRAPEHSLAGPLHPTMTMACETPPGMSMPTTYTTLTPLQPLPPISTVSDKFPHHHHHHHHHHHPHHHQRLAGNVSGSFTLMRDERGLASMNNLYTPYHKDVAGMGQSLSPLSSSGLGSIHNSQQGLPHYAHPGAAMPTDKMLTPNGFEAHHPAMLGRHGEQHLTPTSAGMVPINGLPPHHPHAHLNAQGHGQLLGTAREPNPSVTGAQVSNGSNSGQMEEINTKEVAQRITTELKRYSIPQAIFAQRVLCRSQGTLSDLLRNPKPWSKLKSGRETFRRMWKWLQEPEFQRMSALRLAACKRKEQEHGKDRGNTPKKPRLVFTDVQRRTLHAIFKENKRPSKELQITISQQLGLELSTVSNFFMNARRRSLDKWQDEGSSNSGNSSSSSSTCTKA
Heat shock factor protein 1 (Homo sapiens), sequence (Q00613 whole entry, looked up): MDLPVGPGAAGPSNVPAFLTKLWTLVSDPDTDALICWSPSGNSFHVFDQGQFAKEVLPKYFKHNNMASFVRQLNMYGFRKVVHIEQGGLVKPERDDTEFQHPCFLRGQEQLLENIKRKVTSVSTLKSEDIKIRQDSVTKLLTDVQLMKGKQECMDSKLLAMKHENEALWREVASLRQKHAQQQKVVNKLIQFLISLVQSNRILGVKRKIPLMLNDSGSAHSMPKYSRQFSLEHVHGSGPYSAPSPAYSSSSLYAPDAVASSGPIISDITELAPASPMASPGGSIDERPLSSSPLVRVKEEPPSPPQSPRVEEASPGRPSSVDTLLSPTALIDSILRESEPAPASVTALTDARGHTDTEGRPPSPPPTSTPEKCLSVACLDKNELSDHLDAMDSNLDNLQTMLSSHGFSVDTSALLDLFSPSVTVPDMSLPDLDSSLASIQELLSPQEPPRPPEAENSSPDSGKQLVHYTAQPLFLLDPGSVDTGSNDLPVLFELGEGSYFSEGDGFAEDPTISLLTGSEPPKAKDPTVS
Hypoxia-inducible factor 1-alpha (Homo sapiens), sequence (Q16665 whole entry, looked up): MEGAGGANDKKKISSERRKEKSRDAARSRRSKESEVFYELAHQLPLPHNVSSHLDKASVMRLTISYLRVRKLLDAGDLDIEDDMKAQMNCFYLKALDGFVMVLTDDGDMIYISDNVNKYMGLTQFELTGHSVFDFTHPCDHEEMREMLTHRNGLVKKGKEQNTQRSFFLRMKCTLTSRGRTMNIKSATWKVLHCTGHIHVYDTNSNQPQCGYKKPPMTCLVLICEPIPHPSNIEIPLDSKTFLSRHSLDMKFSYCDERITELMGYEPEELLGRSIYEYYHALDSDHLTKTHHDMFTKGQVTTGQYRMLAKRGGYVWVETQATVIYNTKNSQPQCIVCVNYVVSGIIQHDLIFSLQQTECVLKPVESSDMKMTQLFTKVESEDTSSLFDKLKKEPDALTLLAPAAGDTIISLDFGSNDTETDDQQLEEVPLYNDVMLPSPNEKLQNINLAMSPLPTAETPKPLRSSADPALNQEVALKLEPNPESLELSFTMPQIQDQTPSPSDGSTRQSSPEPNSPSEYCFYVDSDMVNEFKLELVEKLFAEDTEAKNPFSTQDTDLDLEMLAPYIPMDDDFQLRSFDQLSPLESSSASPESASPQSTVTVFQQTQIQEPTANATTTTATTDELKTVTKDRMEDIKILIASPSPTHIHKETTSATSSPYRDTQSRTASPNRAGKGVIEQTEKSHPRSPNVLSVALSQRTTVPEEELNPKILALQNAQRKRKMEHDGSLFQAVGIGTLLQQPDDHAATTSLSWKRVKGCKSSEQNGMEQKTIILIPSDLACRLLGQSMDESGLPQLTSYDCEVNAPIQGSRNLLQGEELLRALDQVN

Regarding `O=C(O)c1cccc(C(=O)O)n1`, the result in [1], in [2], in experiment [3], in experiment [4], in experiment [5] and in [6] was inactive. For the same molecule, the result in [7], in experiment [8], in [9], in [10], in experiment [11] and in experiment [12] was inactive. Further, the molecule was classed as inactive in [13], in experiment [14], in experiment [15], in experiment [16], in [17] and in [18]. In addition, in [19], the result was inactive.

`FC(F)(F)C(F)(F)C(F)(F)C(F)(F)I`: the result in experiment [1], in experiment [2], in experiment [3], in experiment [4], in [5] and in experiment [6] was inactive. Besides, the result in [7], in experiment [8], in experiment [9], in experiment [10], in experiment [11] and in [12] was inactive. Besides, the molecule was called inactive in experiment [20], in experiment [13], in [14], in experiment [15], in experiment [16] and in experiment [17]. In addition, the result in [19] was inactive.

Take `C=Cc1ccc(O)c(OC)c1`: the outcome in [1], in experiment [2], in experiment [3], in [4], in [5] and in [6] was inactive. Further, the outcome in experiment [7], in experiment [8], in [9], in experiment [10], in experiment [11] and in experiment [12] was inactive. In addition, the result in [13], in [14], in [15], in experiment [16], in [17] and in experiment [19] was inactive.

For `COCN(COC)c1nc(N(COC)COC)nc(N(COC)COC)n1`, the result in [1], in experiment [2], in experiment [3], in experiment [4], in [6] and in [7] was inactive. Moreover, the outcome in [8], in [9], in experiment [10], in experiment [11], in experiment [12] and in experiment [13] was inactive. Moreover, the result in experiment [14], in experiment [15], in experiment [16], in [17], in experiment [18] and in experiment [19] was inactive. Besides, in [5], the AC50 was 23.7 µM (active).

For `Clc1ccc(Nc2nnc(Cc3ccncc3)c3ccccc23)cc1`, the outcome in experiment [1], in [2], in experiment [4], in [5], in experiment [6] and in [7] was inactive. Besides, the outcome in experiment [8], in experiment [9], in [10], in experiment [11], in experiment [12] and in experiment [20] was inactive. Also, the molecule was called inactive in experiment [13] and in experiment [14]. Also, the AC50 was 16 µM (active) in experiment [3]; 15.8 µM (active) in experiment [15]; 17.9 µM (active) in experiment [16]; 75.2 µM (active) in experiment [17]; 8.51 µM (active) in experiment [19].

Take `CN(CCO)S(=O)(=O)C(F)(F)C(F)(F)C(F)(F)C(F)(F)C(F)(F)C(F)(F)C(F)(F)C(F)(F)F`: the outcome in [1], in experiment [2], in [3], in experiment [4], in experiment [5] and in experiment [6] was inactive. In addition, the molecule was called inactive in [7], in experiment [8], in [9], in experiment [11], in experiment [12] and in experiment [20]. In addition, the call in [13], in experiment [14], in experiment [15], in [16], in experiment [17] and in experiment [18] was inactive. In addition, the result in experiment [19] was inactive.

Usually AC50 stands for the concentration giving half of the maximal activity seen.
